Compound activity: PubChem, National Center for Advancing Translational Sciences (NCATS)
This is a sample that favours compounds with a hit; in the whole collection about 11% have one here.
HEK293 tox – cytotoxic compounds in HEK 293 cells; HEK 293 viability, ATP luminescence (CellTiter-Glo), 48-72 h; Potency, µM (top dose mostly 115 µM), hits mostly inhibitors; 94,000 compounds, 6.6% hits; AID 1345083; also: nearly all actives have a fitted effect of over 60% in size
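HEK 293 cells seeded at 250 cells/well were exposed to compound for 48 or 72 hr at 37 degree Celsius. Viability taken as ATP content by CellTiter-Glo luminescence.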
hNpr1 antagonist – antagonists of human natriuretic peptide receptor Npr1 | P16066 | HEK293 hNpr1 GloSensor cGMP, ANP-stimulated luminescence | Potency, µM (series often up to 46.3 µM), most hits filed as inhibitors | 76,000 compounds, 1.6% hits; calls by dose curve; also: nearly all actives have a fitted effect of over 60% in size
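HEK293 cells stably expressing human Npr1 and cGMP GloSensor pGS-40F, loaded 2 h with 2% GloSensor reagent, given compound 30 min at room temperature. Luminescence read before and 20 min after 0.1 nM hNppA.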
3T3 cytotox – kills NIH 3T3 cells | NIH 3T3 viability, CellTiter-Glo ATP luminescence, 48-72 h | Potency, µM (doses to about 96.7 µM), most hits filed as inhibitors | 94,000 compounds, 4.3% hits; also: nearly all actives have a fitted effect of over 55% in size
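Cytotoxicity is measured as loss of cellular ATP: NIH 3T3 cells (400/well) are exposed to compound for 48 or 72 hr at 37 °C, then CellTiter-Glo luminescence is imaged after 10 min at room temperature.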
Luciferase inh – inhibitors of firefly (Photinus pyralis) luciferase; purified P. pyralis luciferase, luminescence, biochemical; 76,000 compounds, 2.5% hits; Potency, µM (highest dose often 115 µM), hits mostly inhibitors; also: nearly all actives have a fitted effect of over 65% in size
Target sequence (P08659 whole entry, looked up): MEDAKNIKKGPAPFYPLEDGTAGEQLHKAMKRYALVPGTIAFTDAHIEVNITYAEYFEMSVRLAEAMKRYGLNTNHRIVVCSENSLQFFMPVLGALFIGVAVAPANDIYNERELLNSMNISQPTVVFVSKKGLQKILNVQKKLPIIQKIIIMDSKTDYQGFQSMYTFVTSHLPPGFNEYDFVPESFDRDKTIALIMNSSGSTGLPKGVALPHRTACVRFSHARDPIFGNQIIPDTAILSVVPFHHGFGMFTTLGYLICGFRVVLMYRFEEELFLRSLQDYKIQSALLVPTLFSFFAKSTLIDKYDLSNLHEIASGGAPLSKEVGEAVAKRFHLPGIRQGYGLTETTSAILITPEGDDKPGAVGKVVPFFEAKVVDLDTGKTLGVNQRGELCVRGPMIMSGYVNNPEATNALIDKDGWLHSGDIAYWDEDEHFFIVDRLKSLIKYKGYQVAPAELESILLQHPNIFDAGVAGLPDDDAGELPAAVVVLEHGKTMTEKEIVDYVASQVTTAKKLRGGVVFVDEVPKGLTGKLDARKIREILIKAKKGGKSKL
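Cell-free enzyme assay, 10nM P. pyralis luciferase, luciferin and ATP each at 10uM. Inhibition profiled over a 6-point titration, read as luminescence.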
NPR1 antag cnf – confirmation of human Npr1 natriuretic peptide receptor antagonists. shares compounds with hNpr1 antagonist. AID 1347044. HEK293 hNpr1 cGMP GloSensor luminescence, ANP-stimulated. Potency, µM (doses to about 57.6 µM), most hits filed as inhibitors. 1,400 compounds, 76% hits; calls by dose curve; also: nearly all actives have a fitted effect of over 70% in size
Npr2 selectivity – selectivity test of Npr1 antagonists against human Npr2 | shares compounds with hNpr1 antagonist | HEK293 hNpr2 GloSensor cGMP luminescence, CNP-stimulated | Potency, µM (highest dose often 57.6 µM), hits mostly inhibitors | 1,400 compounds, 67% hits | AID 1347046; calls by dose curve; also: nearly all actives have a fitted effect of over 70% in size
FLuc inh counter – counter-screen for Npr1 antagonists: firefly luciferase inhibitors. shares compounds with hNpr1 antagonist. purified FLuc enzyme, luminescence, Km substrate. Potency, µM (titrated, usually from 57.6 µM), usual class: inhibitors. 1,400 compounds, 0.7% hits. AID 1347047; also: series mostly up to about 58 µM
GloSensor ctrl – control cell line activity, Npr1 antagonist counter-screen | Potency, µM (series often up to 57.6 µM), hits mostly inhibitors | 1,400 compounds, 69% hits | HEK293 GloSensor cGMP, SNP-stimulated, luminescence | shares compounds with hNpr1 antagonist; calls by dose curve; also: nearly all actives have a fitted effect of over 70% in size
Each line names hits and unclear results; the compound was inactive in the other large screens (follow-up assays come after a bar, where shown). Unless noted, calls follow the shape of the dose curve; as a rule, active = well fitted curve in the direction sought with a large enough effect; inconclusive = small, poorly fitted or top-dose-only effect, or another doubt; inactive = no such curve, though single readings can be large; an effect the other way counts as inactive or inconclusive.

Cn1ccc(NC(=O)[C@@H]2C[C@@H](c3ccc(F)cc3)N(Cc3ccccc3)C2)n1	HEK293 tox 50µM, hNpr1 antagonist 35µM, 3T3 cytotox inconclusive | NPR1 antag cnf 40µM | Npr2 selectivity 35µM | FLuc inh counter inactive | GloSensor ctrl 35µM
CCNC(=O)N1CCOc2ccc(CCC(=O)Nc3ccc(C)cc3)cc2C1	HEK293 tox inconclusive, hNpr1 antagonist 11µM, 3T3 cytotox inconclusive | NPR1 antag cnf 15µM | Npr2 selectivity 19µM | FLuc inh counter inactive | GloSensor ctrl 12µM
COc1ccc(-c2ccc3ncc(Nc4ccc(F)c(Cl)c4)n3n2)cn1	3T3 cytotox inconclusive
O=C(Nc1cccc(C(F)(F)F)c1)c1nc2c(o1)CCN(Cc1ccccc1F)CC2	HEK293 tox 63µM, hNpr1 antagonist inconclusive, 3T3 cytotox 50µM | NPR1 antag cnf inconclusive | Npr2 selectivity inconclusive | FLuc inh counter inactive | GloSensor ctrl inconclusive
COc1ccc(CCC(=O)N2CCC3(CC2)CC(CO)N(C(=O)c2ccccc2)C3)cc1 (stereo not drawn)	none (no result: hNpr1 antagonist, Luciferase inh)
COc1cc(NC(=O)Cn2c(N(C)Cc3ccccc3)nc(C)cc2=O)cc(OC)c1OC	HEK293 tox inconclusive, hNpr1 antagonist 7.1µM, 3T3 cytotox inconclusive | NPR1 antag cnf 11µM | Npr2 selectivity 14µM | FLuc inh counter inactive | GloSensor ctrl 11µM
O=C(c1ccc(F)cc1)N1CCC(Cc2nc(-c3ccccc3)no2)CC1	HEK293 tox inconclusive, hNpr1 antagonist 5µM, 3T3 cytotox inconclusive | NPR1 antag cnf 4.8µM | Npr2 selectivity 6.1µM | FLuc inh counter inactive | GloSensor ctrl 5.4µM
C=CCN(CC=C)C(=O)C1CCCN(C2CCN(C3Cc4ccccc4C3)CC2)C1 (stereo not drawn)	none
COc1ccc(CN2CCc3oc(C)c(C(=O)NC4CCN(C)CC4)c3C2)cc1	HEK293 tox inconclusive
COc1ccccc1CN1CCc2nc(C(=O)Nc3cccc(C(F)(F)F)c3)oc2CC1	HEK293 tox 32µM, hNpr1 antagonist inconclusive, 3T3 cytotox 28µM | NPR1 antag cnf 22µM | Npr2 selectivity 24µM | FLuc inh counter inactive | GloSensor ctrl 24µM
O=C(NC1CCN(Cc2ccccc2)CC1)c1cc2n(n1)CC(c1ccc3c(c1)OCO3)OC2 (stereo not drawn)	HEK293 tox inconclusive, hNpr1 antagonist 13µM, 3T3 cytotox inconclusive | NPR1 antag cnf 22µM | Npr2 selectivity 22µM | FLuc inh counter inactive | GloSensor ctrl 17µM
Cc1ccc(C(=O)N2CCCN(c3ccnc4ccnn34)CC2)cc1	HEK293 tox inconclusive (no result: hNpr1 antagonist, Luciferase inh)
COc1ccc2oc(CNC(=O)c3cc(CC(C)C)nn3C)nc2c1	HEK293 tox inconclusive, hNpr1 antagonist 13µM | NPR1 antag cnf 17µM | Npr2 selectivity 17µM | FLuc inh counter inactive | GloSensor ctrl 15µM
N#Cc1cccc(C(=O)N2CCC3(CC2)NC(=O)N(Cc2ccc(Cl)cc2)C3=O)c1	HEK293 tox inconclusive, hNpr1 antagonist inconclusive, 3T3 cytotox inconclusive
O=C(Nc1ccc(Cl)cc1)c1nc2c(o1)CCN(Cc1cccc(F)c1)CC2	HEK293 tox inconclusive, hNpr1 antagonist 7.9µM, 3T3 cytotox inconclusive | NPR1 antag cnf 11µM | Npr2 selectivity 16µM | FLuc inh counter inactive | GloSensor ctrl 11µM
COc1ccccc1CNC(=O)C1Cn2cccc2C(=O)N1Cc1cccnc1 (stereo not drawn)	none
CC#CCn1cc2c3c(cccc31)[C@H](CC(C)C)N[C@H](C(=O)NCc1ccc(OC)cc1)C2	HEK293 tox inconclusive, 3T3 cytotox inconclusive
COc1cccc(N2CCN(c3nc(C(=O)NCc4cccc(C)c4)cs3)CC2)c1	HEK293 tox inconclusive, hNpr1 antagonist 13µM, 3T3 cytotox inconclusive | NPR1 antag cnf 12µM | Npr2 selectivity 11µM | FLuc inh counter inactive | GloSensor ctrl 12µM
CC(C)NC(=O)C1CCC(=O)N1C1CCN(C(=O)C2CCC2)CC1 (stereo not drawn)	none (no result: hNpr1 antagonist, Luciferase inh)
COc1ccc(-c2ccc3nc(-c4ccccc4C)oc3c2)c(OC)c1OC	HEK293 tox inconclusive, 3T3 cytotox inconclusive
Cc1ccccc1SC1CCN(c2cc(C3CC(O)C3)ncn2)CC1 (stereo not drawn)	HEK293 tox inconclusive, hNpr1 antagonist 2.8µM, 3T3 cytotox inconclusive | NPR1 antag cnf 4.8µM | Npr2 selectivity 6.1µM | FLuc inh counter inactive | GloSensor ctrl 3.9µM
COc1ccc(C(=O)N2CCC(Cc3nc(-c4ccncc4)n[nH]3)CC2)cc1	3T3 cytotox inconclusive (no result: hNpr1 antagonist, Luciferase inh)
O=C(N[C@H]1CO[C@H]2[C@@H]1OC[C@@H]2n1nnnc1Oc1ccc2c(c1)OCO2)c1ccc(C(F)(F)F)cc1	HEK293 tox inconclusive, hNpr1 antagonist 7.9µM, 3T3 cytotox inconclusive | NPR1 antag cnf 6.9µM | Npr2 selectivity 8.6µM | FLuc inh counter inactive | GloSensor ctrl 5.4µM
O=C(Nc1ccon1)[C@@H]1C[C@@H](c2ccc(F)cc2)N(Cc2ccccc2)C1	HEK293 tox 32µM, hNpr1 antagonist 16µM, 3T3 cytotox inconclusive | NPR1 antag cnf 31µM | Npr2 selectivity 20µM | FLuc inh counter inactive | GloSensor ctrl 18µM
COC(=O)c1cccc(C(=O)N2CCC(Cc3nc(-c4ccc(F)cc4)no3)CC2)c1	HEK293 tox inconclusive, hNpr1 antagonist 7.1µM, 3T3 cytotox inconclusive | NPR1 antag cnf 6.1µM | Npr2 selectivity 6.9µM | FLuc inh counter inactive | GloSensor ctrl 5.4µM
COc1ccc(C2(C(=O)NC3CCCc4c3[nH]c3ccccc43)CCOCC2)cc1 (stereo not drawn)	HEK293 tox inconclusive, hNpr1 antagonist inconclusive, 3T3 cytotox 40µM | NPR1 antag cnf 22µM | Npr2 selectivity 15µM | FLuc inh counter inactive | GloSensor ctrl inactive
Cc1ccc(-n2nc(C)c([C@@H]3C=C[C@@H](NC(=O)CC(C)(C)CC(=O)O)C3)c2C)cc1Cl	3T3 cytotox inconclusive
CCOCCNC(=O)CNC(=O)c1ccc(-c2cnc3ccccc3c2)cc1	HEK293 tox inconclusive (no result: hNpr1 antagonist, Luciferase inh)
COc1cccc(-c2noc(CC3CCN(C(=O)c4cccc(F)c4)CC3)n2)c1	HEK293 tox inconclusive, hNpr1 antagonist 6.3µM, 3T3 cytotox inconclusive | NPR1 antag cnf 6.1µM | Npr2 selectivity 6.9µM | FLuc inh counter inactive | GloSensor ctrl 4.8µM
